# Measurements published in PubChem BioAssay AID1851 (National Center for Advancing Translational Sciences (NCATS), 2009).
# Among all 16,000 compounds or so, about 5,100 (32%) were called active. About 25% were inconclusive and are not listed. The list shows a part of the results. A number with no mark means an inactive call. Calls follow the shape of the dose curve; as a rule, active = well fitted curve in the direction sought with a large enough effect; inconclusive = small, poorly fitted or top-dose-only effect, or effect the other way; inactive = no such curve, though single readings can be large or run the other way.
# Target: Cytochrome P450 3A4 (Homo sapiens) (UniProt P08684)
# Assay: Cytochrome panel assay with activity outcomes
# Conditions: recombinant CYP, pro-luciferin dealkylation, luminescence, p450-cyp3a4; series mostly up to 57.1 µM; activity, negative = inhibition: at the top concentration
# % is scaled to controls: 0 for no effect and ±100 for the full control effect.
# Sequence of Cytochrome P450 3A4 (Homo sapiens) (P08684 whole entry, looked up): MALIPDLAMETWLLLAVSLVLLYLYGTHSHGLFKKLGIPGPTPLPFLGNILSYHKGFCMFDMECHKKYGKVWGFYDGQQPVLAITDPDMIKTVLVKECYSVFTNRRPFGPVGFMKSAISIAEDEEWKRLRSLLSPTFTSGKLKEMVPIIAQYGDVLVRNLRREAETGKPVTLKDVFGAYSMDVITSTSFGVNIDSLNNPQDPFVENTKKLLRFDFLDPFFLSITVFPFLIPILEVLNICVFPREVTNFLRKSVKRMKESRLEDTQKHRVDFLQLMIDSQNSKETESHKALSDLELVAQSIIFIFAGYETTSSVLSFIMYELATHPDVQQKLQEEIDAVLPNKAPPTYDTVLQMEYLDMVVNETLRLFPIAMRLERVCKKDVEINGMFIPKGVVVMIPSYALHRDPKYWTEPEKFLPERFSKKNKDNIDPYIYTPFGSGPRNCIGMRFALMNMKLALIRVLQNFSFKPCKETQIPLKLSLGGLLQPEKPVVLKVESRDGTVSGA
SMILES,AC50,"activity, negative = inhibition"
CCOC(=O)N/N=C/c1ccc(C)o1,,-15.3%
O=[N+]([O-])c1ccc(N2CCCC2)cc1NCc1ccccc1,15.8 µM (active),
O=C(CSc1nc2ccccc2[nH]1)Nc1c(F)cccc1F,14.1 µM (active),
CC(C)CC(=O)Nc1ccc2c(c1)oc1ccccc12,,-15.6%
CCN1C(=O)[C@H]2[C@H]3[C@H](O)[C@H](O)C/C(=N/OCC(C)C)[C@H]3CC[C@@H]2C1=O,,19.2% [at 11.4 µM]
O=C(Nc1nccs1)C1Cc2ccccc2CN1S(=O)(=O)c1ccc(F)cc1 (configuration not stated),3.16 µM (active),
O=[N+]([O-])c1ccc(/C=N/n2c(COc3ccccc3)n[nH]c2=S)cc1,15.8 µM (active),
CCCc1cc(C(=O)Cc2nc3ccccc3s2)c(O)cc1O,12.6 µM (active),
NC(=O)C1CCN(C(=O)CN2C(=O)c3ccccc3S2(=O)=O)CC1,,-1.28%
O=C(Oc1oc(-c2ccco2)nc1C=Nc1ccc(Cl)cc1)c1ccco1,,0.287%
C/C(=N/O)c1ccc2cc(Br)c3ccccc3c2c1,,-23.8% [at 11.4 µM]
Cc1cc(C=O)c(C)n1-c1ccc(N2CCCCC2)c([N+](=O)[O-])c1,,-19.9%
CC(=O)NCCc1c(Cc2ccccc2)[nH]c2ccccc12,7.94 µM (active),
CC(N)=NCCCC[C@H](N)C(=O)O,,-19%
Cc1ccc(C)c(-c2cc(C(=O)NCc3cccs3)c3ccccc3n2)c1,1.41 µM (active),
CN1CCc2cc3c(cc2[C@@H]1[C@@H]1C(=O)Oc2c1ccc1c2OCO1)OCO3,1.26 µM (active),
O=C1COc2ccccc2CN1,,5.27% [at 2.29 µM]
Cc1noc(C)c1-c1nc(NCCN2CCOCC2)c2ccccc2n1,12.6 µM (active),
Cc1ccn2cc(CSc3ccccc3N)nc2c1,3.98 µM (active),
CCCCC1CCC(c2nc(-c3ccccn3)no2)CC1 (configuration not stated),,5.4% [at 2.29 µM]
CN(C)c1ccc(-c2nccc(Nc3ccc(F)cc3)n2)cc1,12.6 µM (active),
CCOC(=O)c1nnn(-c2nonc2N)c1-c1ccccc1,15.8 µM (active),
O=C(CC(=O)NN=C1CCCC1)NCCc1ccccc1,,4.31% [at 2.29 µM]
C=C(C)c1cccc(C(C)(C)NC(=O)Nc2cc(C)ccc2OC)c1,10 µM (active),
O=c1c(-c2cc(F)cc(F)c2)nc2cnc(N3CCNCC3)nc2n1C1CC1,25.1 µM (active),

SMILES,AC50,"activity, negative = inhibition"
C[C@@H](CC(=O)O)[C@@H](N)C(=O)O,,-18.5%
CC(=O)NCCNc1ncnc2ccc(-c3ccccc3Cl)cc12,15.8 µM (active),
Cc1cc(NC(=O)c2ccc(S(=O)(=O)Nc3ccccc3)cc2)no1,,2.51% [at 2.29 µM]
O=c1ccc(-c2ccccc2)n[nH]1,,-16.6% [at 11.4 µM]
CCOc1nc(NC(C)C)nc(NC(C)C)n1,,-2.02%
COc1cccc(C2=NOC(C(=O)NCCN3CCOCC3)C2)c1 (configuration not stated),,-24.1%
OC[C@@H](O)CN1CCN(c2ccccc2)CC1,,-9.47% [at 25.6 µM]
CN1CCN(c2nc(-c3ccccc3)cc(C(F)(F)F)n2)CC1,,-3.68%
CCn1nc(C(=O)Nc2ccccc2C)c(Cl)c1Cl,,-3.65%
Oc1ccccc1-c1nnc(-c2ccc(C(F)(F)F)cc2)o1,,6.83%
O=C(NC1(C(F)(F)F)C(=O)Nc2c1c(=O)[nH]c(=O)n2-c1ccc(F)cc1)c1cccnc1 (configuration not stated),,10.8%
O=C(/C=C/c1ccccc1)NC(NC(=S)Nc1ccc(Cl)cc1)C(Cl)(Cl)Cl (configuration not stated),4.47 µM (active),
O=S(=O)(c1cccc2cnccc12)N1CCNCC1,12.6 µM (active),
COc1nc(Cl)nc(Cl)c1Cl (tested in a mixture with another compound),,3.03% [at 11.4 µM]
O=C(O)C/C(=C\c1ccco1)C(=O)O,,-18.3% [at 11.4 µM]
C[C@@H](C(=O)NCCc1c[nH]c2ccccc12)[C@@H]1C[C@@]1(C)[C@@H](NC(=O)OCc1ccccc1)c1ccccc1,3.16 µM (active),
CN(C)S(=O)(=O)Oc1ccc(Cl)cc1C(=O)Nc1cccc(C(F)(F)F)c1,12.6 µM (active),
CC(=NCC(=O)O)c1ccccc1,,-4.83% [at 11.4 µM]
CC(=C\C(=O)O)/C(=C/c1ccccc1)C(=O)O,,-2.43%
CS(=O)(=O)N1CCC[C@@]2(CCN(C(=O)Nc3ccccc3)C2)C1,,-21.2%
C=CCOC(=O)/C(=C\c1cccc2ccccc12)NC(=O)c1ccccc1,0.2 µM (active),
Cc1cc(C)c2c(SCc3ccc(Cl)cc3Cl)nc(N)nc2n1,,19.4% [at 11.4 µM]
COc1ccc(NC(=O)CSC2=NC(=O)CC(C)=N2)cc1,,-14.6%
C/C(=N/OC(=O)c1cccc(Cl)c1)c1nccs1,,5.02%
O=C(NCc1ccccc1)c1cccc(COc2cccc(Cl)c2)c1,,-29.3% [at 11.4 µM]

SMILES,AC50,"activity, negative = inhibition"
CN(C)CN1C(=O)S/C(=C2/C(=O)N(CN(C)C)c3ccccc32)C1=O,,4.92% [at 11.4 µM]
COc1cccc(/C=N/NC(=O)c2c(-c3ccccc3)noc2C)c1,,-3.56% [at 2.29 µM]
Cc1ccc(C(=O)NNC(=O)CSc2nnc(-c3ccncc3)n2-c2ccc(C)cc2)cc1,3.16 µM (active),
COc1ccc(C(=O)Nc2ccc(C(=O)OCC(=O)c3ccccc3)cc2)cc1,,17.9%
COc1ccc(C2C(=O)N(C3CCCCCC3)CC(=O)N2Cc2ccccc2)cc1OC (configuration not stated),4.47 µM (active),
CC(C)=NNc1ncnc2nc[nH]c12,,4.57% [at 11.4 µM]
CC1(C)CC(=O)C2=C(C1)Oc1nc3ccccc3cc1C2C(C#N)C#N (configuration not stated),14.1 µM (active),
CCOc1ccc(-n2c(SCC(=O)Nc3ccc4c(c3)OCCO4)nc3c(c2=O)SCC3)cc1,,-11.1%
c1ccc(-c2nc(CSc3n[nH]c(-c4cccs4)n3)cs2)cc1,6.31 µM (active),
O=C(Nc1ccc(C(=O)Nc2ccc(C(=O)Nc3ccc(S(=O)(=O)O)c4cc(S(=O)(=O)O)cc(S(=O)(=O)O)c34)cc2)cc1)Nc1ccc(C(=O)Nc2ccc(C(=O)Nc3ccc(S(=O)(=O)O)c4cc(S(=O)(=O)O)cc(S(=O)(=O)O)c34)cc2)cc1,,-13.5%
Brc1ccc(-c2nnc(-c3cccc(Br)c3)o2)cc1,,16.1%
FC(F)(F)c1ccccc1-c1nc(NC2CC2)c2ccccc2n1,3.16 µM (active),
COc1ccccc1C(c1nnnn1C(C)(C)C)N1CCN(Cc2ccncc2)CC1 (configuration not stated),3.16 µM (active),
COC(=O)c1cc(NS(=O)(=O)c2ccc(N3CCCCCC3)c([N+](=O)[O-])c2)cc(C(=O)OC)c1,6.31 µM (active),
O=C(SCc1cccc2ccccc12)c1ccc(Cl)cc1,,-17.6% [at 11.4 µM]
COc1ccc(-c2nc3ccccc3c(=O)n2N)cc1,,-5.9% [at 11.4 µM]
CC1Cc2ccccc2N1C(=O)CCN1C(=O)C2C3C=CC(C3)C2C1=O (configuration not stated),1.41 µM (active),
CCCNC(=O)OC[C@@H]1O[C@H](CCO/N=C(\C)CCN2CCc3nc(CC)c(CC)cc3C2)C=C[C@@H]1Oc1ccc(OC)cc1,3.98 µM (active),
CCC(CC)C(=O)Nc1cccc(C(=O)Nc2ccc(OC)cc2[N+](=O)[O-])c1,,-28%
Nc1nc(Cl)nc2c1ncn2[C@@H]1O[C@@H](COP(=O)(O)OP(=O)(O)OP(=O)(O)O)[C@@H](O)[C@H]1O,,5.19%
COc1ccc(O[C@H]2C=C[C@@H](c3ccccc3)O[C@@H]2CO/N=C(\C)CCN2CCc3nc(-c4ccccc4)c(-c4ccccc4)cc3C2)cc1,,-57.3% [at 11.4 µM]
CNc1ncncc1-c1ccc(C(=O)N(C)C)cc1,5.01 µM (active),
Cc1cc(NC(=O)Nc2ccc(N(C)C)cc2)c2cc(F)cc(F)c2n1,6.31 µM (active),
CC(=O)OC[C@@H]1O[C@@H](O/N=C2/C[C@@H](O)[C@@H](O)[C@@H]3[C@@H]4C(=O)N(c5cccc(Oc6ccccc6)c5)C(=O)[C@H]4CC[C@@H]23)[C@H](OC(C)=O)[C@H](OC(C)=O)[C@@H]1OC(C)=O,,-35.5% [at 11.4 µM]
CNc1cc(NS(=O)(=O)c2ccc(N)cc2)nc(NC)n1,0.794 µM (active),

SMILES,AC50,"activity, negative = inhibition"
CC(=O)NC1(c2cccc(F)c2)CCN(CC(=O)NC2CCCCC2)CC1,,-27.6%
CCN1CCCCC(=N/O)/C(=N/O)CCCC1,,-9.74% [at 11.4 µM]
Cc1ccc(C)c(CN2C(=O)C3CCCN3c3ccc(C#N)cc32)c1 (configuration not stated),5.01 µM (active),
COc1ncc2nc(-c3cc(F)cc(F)c3)c(=O)n(-c3ccccc3)c2n1,,-23.8%
N=C1CCC[C@@H]1C(=S)SCCC(N)=O,,-30.7% [at 11.4 µM]
Cc1ncc([N+](=O)[O-])n1CCOC(=O)NC(NCc1ccccc1)C(Cl)(Cl)Cl (configuration not stated),15.8 µM (active),
CS(=O)(=O)N1CCC[C@@]2(CCN(c3ccncc3)C2)C1,7.94 µM (active),
CC1=C(C(N)=O)C(c2ccccn2)n2nc(SCc3ccccc3Cl)nc2N1 (configuration not stated),6.31 µM (active),
Cc1cnc(C(=O)OCC(=O)NC(C)C)cn1,,-1.72% [at 2.29 µM]
C/C(CC(=O)Nc1ccccn1)=N\NC(=O)C(=O)Nc1cccc(Cl)c1C,,16.1% [at 2.29 µM]
O=C(Nc1cccc(OC(=O)c2ccco2)c1)c1ccco1,,3.14% [at 11.4 µM]
c1ccc2c(-n3ccnc3)nc(-c3ccoc3)nc2c1,0.2 µM (active),
CC(C)Oc1ccc(C2CC(=O)NC3=C2C(=O)CCC3)cc1 (configuration not stated),,-29.8%
CCc1ccc(OCC(=O)OC2CCS(=O)(=O)C2)cc1 (configuration not stated),,9.21%
COC(=O)[C@@H]1CC[C@H](C)[C@@H](c2ccc(C)cc2)N1C(=O)c1ccc(/C=N\OCC[C@@H]2C=C[C@H](OC(C)=O)[C@H](COC(C)=O)O2)cc1,,-18.2% [at 11.4 µM]
CC(C)C12CC[C@@]3(CC[C@H]4[C@@](C)(CCC[C@]4(C)C(=O)O)[C@@H]3C1)[C@@H](CN)C2,,-9.26% [at 11.4 µM]
CC(=O)NC1C(OCCOc2ccc(Cl)cc2Cl)OC(COC(C)=O)C(OC(C)=O)C1OC(C)=O (configuration not stated),14.1 µM (active),
O=C1C2C3C=CC(C3)C2C(=O)N1c1ncn[nH]1 (configuration not stated),,-2.95%
O=C(N1CCOCC1)N1CCN(c2ccccc2)CC1,,-14.3% [at 11.4 µM]
CCCC1(C)Nc2ccccc2-c2nc3ccccc3n21 (configuration not stated),12.6 µM (active),
CCNc1ncc2ncc(=O)n(C[C@H]3CCCO3)c2n1,,-21%
Oc1c(CN2CCN(c3ccccc3)CC2)cc(Br)c2cccnc12,,0.931% [at 11.4 µM]
